Source: PubChem BioAssay (National Center for Advancing Translational Sciences (NCATS))
Shown are actives, neighbours in structure and some others; about 10% of the full set was active somewhere.
HP1b chromo inh – inhibitors of HP1-beta chromodomain binding to methylated histone tails; P83916; AlphaScreen HP1-beta / biotin-H3K9me3 peptide binding; Potency, µM (top dose mostly 114 µM), actives largely listed as inhibitors; 390,000 tested, 0.56% active; note: nearly all actives have a fitted effect of over 70% in size
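HP1-beta protein (50 nM final) preincubated 30 min at room temperature with biotinylated H3(1-18)K9me3 peptide (50 nM) in PBS pH 7.4, 0.01% Tween-20, then compound added for 30 min. AlphaScreen streptavidin donor/nickel chelate acceptor beads (10 ug/mL final), 30 min dark, luminescence read.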
Six1-Eya2 blk – inhibitors of human Six1/Eya2 interaction | Q15475+O00167 | AlphaScreen GST-Six1/His-Eya2 binding, biochemical; stronger effect = lower value | activity change, % (test concentration not listed) | 360,000 tested, 0.56% active | AID 651725; in the data active = activity change below about -65%; inconclusive = mostly about -30% to -63%
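Compounds are tested against tagged Six1 and Eya2 proteins bridged by glutathione donor and nickel acceptor beads; after a one-hour incubation at 37 °C without light, AlphaScreen emission is recorded.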
CtBP-E1A inh – blocks the CtBP interaction with E1A; AlphaScreen GST-E1A/His-CtBP binding, 1536-well; stronger effect = lower value; activity change, % (no concentration beside the values); 340,000 tested, 0.49% active; AID 651724; in the data active = activity change below about -65%; inconclusive = mostly about -30% to -63%
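In 5 uL wells, 23 nL compound meets equimolar GST-E1A and His-CtBP (5X stock 125 nM each) for 2 h, 37 °C. Beads (5X, 50 ug/mL) then 1 h, 37 °C, dark.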
G9a inh – inhibitors of human histone lysine methyltransferase G9a; Q96KQ7; G9a H3K9 monomethylation, AlphaScreen, 2 h; 350,000 tested, 8.8% active; Potency, µM (titrated, usually from 102 µM), usual class: inhibitors; note: nearly all actives have a fitted effect of over 75% in size
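Chemiluminescent proximity detection of H3K9 monomethylation, read after 10 min bead incubation in the dark. Reaction: 20 nM G9a, 500 nM biotin-H3K9 peptide, 20 uM SAM cofactor, 2 h, room temperature, following 15 min enzyme-compound preincubation.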
BAZ2B inh – BAZ2B (human) inhibition; 360,000 tested, 4.4% active; Potency, µM (series often up to 114 µM), actives largely listed as inhibitors; AID 504333; AlphaScreen BAZ2B-H3K14Ac peptide displacement; note: nearly all actives have a fitted effect of over 60% in size
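Complex of BAZ2B and biotin-H3K14Ac (50 nM apiece) forms over 30 min at RT, then faces library compounds up to 110 uM for another 30 min; AlphaScreen beads added, 20 min dark incubation, luminescence read.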
JMJD2A Tudor – inhibitors of human JMJD2A Tudor domain; Potency, µM (titrated, usually from 114 µM), most hits filed as inhibitors; 390,000 tested, 4.4% active; O75164; AlphaScreen JMJD2A-Tudor / H3K4me3 peptide binding; note: nearly all actives have a fitted effect of over 50% in size
Large screens that a line does not name were inactive. Unless noted, calls come from the whole dose curve; as a rule, active = well fitted inhibition curve with a large enough effect; inconclusive = small, poorly fitted or top-dose-only effect; inactive = no such curve, though single readings can be large or run the other way.

Cc1ccc(C(=O)Nc2ccc3nc(SCC(=O)N4CCCc5ccccc54)sc3c2)cc1	none (no result: Six1-Eya2 blk, CtBP-E1A inh)
C/C(=N\NC(=O)Cc1csc(N2CCOCC2)n1)c1ccc(Cl)c(Cl)c1	none
CCOc1ccc(OCCC(=O)OCC(=O)Nc2cc(OCC)c(N3CCOCC3)cc2OCC)cc1	HP1b chromo inh inconclusive, Six1-Eya2 blk inconclusive, G9a inh 35µM, BAZ2B inh inconclusive, JMJD2A Tudor inconclusive
Cc1ccc(-c2nnc(Nc3cccc(Br)c3)c3ccccc23)cc1S(=O)(=O)N1CCN(C)CC1	BAZ2B inh inconclusive, JMJD2A Tudor inconclusive (no result: Six1-Eya2 blk, CtBP-E1A inh)
COc1ccc(N2CCN(C(=O)CCC(=O)NNc3nc4ccccc4c4nc(C)nn34)CC2)cc1	G9a inh 22µM
Cc1ccc(C(=O)CC2(O)C(=O)N(C)c3ccccc32)s1 (stereo not given)	G9a inh 45µM
Brc1csc(CN2CCc3nc(Nc4ccccc4)ncc3C2)c1	BAZ2B inh inconclusive (no result: Six1-Eya2 blk, CtBP-E1A inh)
COc1ccc(S(=O)(=O)N(C)C[C@@H]2OCCCC[C@@H](C)Oc3ccc(NS(=O)(=O)c4cccs4)cc3C(=O)N([C@H](C)CO)C[C@@H]2C)cc1	none (no result: HP1b chromo inh, G9a inh, BAZ2B inh, JMJD2A Tudor)
Cc1cn2c(=O)c(C(=O)N3CCN(c4ccccc4)CC3)cnc2s1	none
COc1ccc(OC)c(NC(=O)NNC(=O)c2cc3occc3[nH]2)c1	Six1-Eya2 blk inconclusive, G9a inh 50µM, BAZ2B inh inconclusive (no result: CtBP-E1A inh)
CCOc1ccccc1N1CCN(C(=S)NCc2ccco2)CC1	G9a inh 50.1µM
COc1cc(O)c(C(CC(=O)N2CCN(c3ccccc3)CC2)c2ccc(N(C)C)cc2)c(OC)c1 (stereo not given)	HP1b chromo inh inconclusive, Six1-Eya2 blk inconclusive, CtBP-E1A inh inconclusive, G9a inh inconclusive, BAZ2B inh 25µM, JMJD2A Tudor 28µM
COc1ccc(NC(=S)N2CCN(C/C=C/c3ccccc3)CC2)cc1OC	BAZ2B inh inconclusive (no result: G9a inh)
CCCCNC(=O)COC(=O)c1cc(C)oc1C	none
O=C(CCC(=O)N1CC2CCCN2c2ccccc21)NCc1ccccc1 (stereo not given)	none (no result: Six1-Eya2 blk, CtBP-E1A inh)
O=C(Nc1ccc(OC(F)(F)F)cc1)NC1COc2ccccc2C1 (stereo not given)	none (no result: Six1-Eya2 blk, CtBP-E1A inh)
CC(C)(C)CC(=O)Nc1nn[nH]n1	G9a inh inconclusive, BAZ2B inh 79.4µM, JMJD2A Tudor 56.2µM
O=C(Cn1nc(CNc2ccc(Cl)cc2)[n+]2c1CCCCC2)c1ccc(Br)cc1	G9a inh inconclusive, BAZ2B inh inconclusive
COc1cccc(CN2CCN(Cc3ccc(O)cc3)CC2CCO)c1 (stereo not given)	none (no result: CtBP-E1A inh)
Cc1ccc(-n2nc3c(c2NC(=O)CC(C)C)CS(=O)C3)cc1 (stereo not given)	G9a inh 32µM
CCn1c(SCC(=O)c2ccc(O)c(O)c2)nnc1-c1ccccc1	G9a inh 14.1µM, BAZ2B inh inconclusive, JMJD2A Tudor inconclusive
COC(=O)CN1C(=O)S/C(=C/c2ccc(N3CCCCC3)o2)C1=O	HP1b chromo inh inconclusive, BAZ2B inh 45µM, JMJD2A Tudor 35µM
COc1cccc(CNCC(O)COc2ccc(C(=O)c3ccccc3)cc2)c1 (stereo not given)	HP1b chromo inh inconclusive, G9a inh 10µM, BAZ2B inh 50.1µM, JMJD2A Tudor 56.2µM
CCOc1cc(N2CCOCC2)c(OCC)cc1NC(=O)COC(=O)c1cc2ccccc2cc1O	none
CC(C)C[C@H]1CNC(=O)C(=O)N1C[C@@H]1CCCN1C[C@H](Cc1ccc(O)cc1)N1C[C@H](Cc2ccccc2)N(CC2CCCCC2)C(=O)C1=O	none (no result: HP1b chromo inh, G9a inh, BAZ2B inh, JMJD2A Tudor)
COc1ccc(-n2ccn(Cc3ccccc3Cl)c(=O)c2=O)cc1OC	none (no result: Six1-Eya2 blk, CtBP-E1A inh)
N#C/C(=C\c1ccc(OCc2ccc(C(=O)O)cc2)cc1)C(=O)NCc1ccccc1	G9a inh inconclusive, BAZ2B inh inconclusive, JMJD2A Tudor inconclusive
N#CC1(NC(=O)COc2ccccc2[N+](=O)[O-])CCCCC1	HP1b chromo inh inconclusive, G9a inh 18µM, JMJD2A Tudor 20µM
Cc1cccn2c(=S)[nH]nc12	HP1b chromo inh 71µM, JMJD2A Tudor 2.8µM (no result: G9a inh, BAZ2B inh)
Cc1cccc(-n2c(C)c(C)c3c(N)ncnc32)c1	G9a inh 50µM, JMJD2A Tudor inconclusive
CNC1C(OC2C(O[C@@H]3C(O)C(O)[C@@H](N=C(N)N)C(O)C3N=C(N)N)OC(C)[C@@]2(O)CO)OC(CO)C(O)C1O (stereo not given in full)	none (no result: HP1b chromo inh, Six1-Eya2 blk, CtBP-E1A inh, BAZ2B inh, JMJD2A Tudor)
COc1ccccc1NC(c1cccnc1)c1ccc2cccnc2c1O (stereo not given)	HP1b chromo inh inconclusive, Six1-Eya2 blk -79.3, CtBP-E1A inh -77.8, G9a inh 1.41µM, BAZ2B inh 14.1µM, JMJD2A Tudor 22.4µM
Cc1cn2c(=O)cc(COc3cccc(NC(=O)c4ccccc4C)c3)nc2s1	none (no result: Six1-Eya2 blk, CtBP-E1A inh)
O=C(O)c1ccccc1NC(=S)NC(=O)c1sc2ccccc2c1Cl	G9a inh 10µM, JMJD2A Tudor inconclusive (no result: CtBP-E1A inh)
CCCCNC(=O)C1CCN(Cc2ccc(OCc3ccccc3)c(OC)c2)CC1	G9a inh 14µM, BAZ2B inh inconclusive, JMJD2A Tudor 22µM (no result: CtBP-E1A inh)
CCCCN(C(=O)CSc1nnc(Nc2ccccc2)s1)c1c(N)n(CCC)c(=O)[nH]c1=O	G9a inh 40µM (no result: CtBP-E1A inh)
Cc1sc(NC(=O)c2ccco2)c(C(Nc2ccccn2)c2ccccc2)c1C (stereo not given)	G9a inh 45µM
